HTT ATP protect: protects HTT-Q103 PC12 cells, measured by ATP; PC12 HTT-Q103 induced, cytoprotection, ATP luminescence, 40 h; actives 0.14% (n = 230,000); Potency, µM (titrated, usually from 56.4 µM), for the others: cytoprotection (ATP increase), hits mostly activators; AID 1471; further: % of control where 0% means no effect; nearly all actives have a fitted effect of over 45% in size
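Compounds were screened for protection of PC12 cells against cell death after tebufenozide induction (100 nM final) of mutant Huntingtin exon 1 (Q103) fused to GFP.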
Tau ThT inhib: tau fibrillization inhibition (ThT binding) | recombinant tau K18 P301L, heparin-induced fibrillization, ThT fluorescence | Potency, µM (titrated, usually from 57.4 µM), for inactives: top-dose activity, negative = inhibition, actives largely listed as inhibitors | actives 2.1% (n = 270,000) | AID 1460; further: on the % scale 0 is the no-effect control and ±100 the full control effect; nearly all actives have a fitted effect of over 55% in size
Target sequence (P10636 561-689 P618L limits assumed): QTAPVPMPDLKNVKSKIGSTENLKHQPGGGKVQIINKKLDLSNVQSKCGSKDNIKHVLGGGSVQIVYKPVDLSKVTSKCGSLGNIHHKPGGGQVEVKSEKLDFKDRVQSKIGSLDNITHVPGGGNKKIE
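Aggregation was driven by heparin (20 uM final) acting on recombinant tau […] bearing P301L in 100 mM sodium acetate pH 7; fibrils were detected with Thioflavin T.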
Tau FP inhib: blocks human tau fibril formation measured by polarization | P10636 | AID 1468 | K18 P301L tau heparin fibrillization, Alexa594 FP, 6 h | actives 0.39% (n = 280,000) | Potency, µM (highest dose often 57.7 µM), for the others: top-dose activity, negative = inhibition, most hits filed as inhibitors; further: on the % scale 0 is the no-effect control and ±100 the full control effect; nearly all actives have a fitted effect of over 55% in size
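Quantitative HTS format: compounds meet 15 uM recombinant K18 P301L tau and Alexa 594-tau tracer in 100 mM sodium acetate pH 7; 20 uM heparin triggers fibrillization at 37 C over 6 hr; FP gives the signal.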
Tau fluor cs: counter-screen for tau fibril formation inhibitors; tau K18 P301L (four-repeat tau fragment) Alexa594 fluorescence, heparin fibrillization; Potency, µM (top dose mostly 57.7 µM), for the others: at the highest dose activity change, negative = decrease; actives 0.93% (n = 280,000); further: on the % scale 0 is the no-effect control and ±100 the full control effect; nearly all actives have a fitted effect of over 55% in size
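Human K18 P301L tau (15 uM unlabeled plus 0.24 uM Alexa 594-labeled, final) in 100 mM sodium acetate pH 7 was mixed with compound and 20 uM heparin and incubated 6 hr at 37 C.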
HttQ103 aggreg: inhibitors of mutant huntingtin aggregate formation in PC12 cells. PC12 HttQ103-GFP aggregates, Acumen cytometry, 40 h. Potency, µM (top dose mostly 46.1 µM), for the others: at the top dose activity change, negative = inhibition, actives largely listed as inhibitors. actives 1.1% (n = 220,000); further: on the % scale 0 is the no-effect control and ±100 the full control effect; nearly all actives have a fitted effect of over 60% in size
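Steps: seed 1500 PC12 HTTQ103-GFP cells/well; add tebufenozide, 100 nM final; add compound titration; add ATPLite reagent; quantify GFP aggregates by laser scanning cytometry.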
Numbers without * were called inactive; ? = inconclusive; · = not tested or not shown; [ ] = dose if it differs, or a comment. A selection: hits, their analogues and other compounds. The true share with any hit is near 3.7%. The call rests on the fitted dose curve; in most records, active means well fitted curve in the direction sought with a large enough effect; inconclusive means small, poorly fitted or top-dose-only effect, or another doubt; inactive means no such curve, though single readings can be large; an effect the other way counts as inactive or inconclusive. Potency means the concentration at half of the fitted maximal effect.

SMILES | HTT ATP protect | Tau ThT inhib | Tau FP inhib | Tau fluor cs | HttQ103 aggreg
Cc1ccc(/C=C2\SC(=S)N(c3cccnc3)C2=O)o1 | -14%[10 µM] | 16µM* | ? | -18% | -8%[9.22 µM]
CCN(CC)c1ccc2c(c1)CCCN2 | -18%[10 µM] | 25µM* | ? | ? | ?
COc1cc(C(=O)Nc2c(C(=O)Nc3ccccc3F)oc3ccccc23)cc(OC)c1OC | · | 0% | -9% | -25% | ·
Cc1ccc(/C=C/C(=O)Nc2cc(C)on2)cc1 | -36% | -1% | 7% | -2% | -17%
O=C(NC(=S)Nc1ccc(N2CCOCC2)cc1)c1ccco1 | -19%[10 µM] | ? | -1% | -11% | -15%
CCN(c1ccc(OC)cc1)c1ncnc2nc[nH]c12 | -30%[10 µM] | 3% | 2% | 9% | 5.6µM*
O=C(COC(=O)C1CC1)c1c[nH]c2ccccc12 | · | 2% | 5% | 8% | 0.032µM*
Cc1ccc(N2C(=O)C(Cl)=C(NCCO)C2=O)c(C)c1 | -3% | ? | ? | ? | -10%
Nc1[nH]n(-c2ccccc2)c(=O)c1N=Nc1ccc2c(c1)OCO2 | -21%[10 µM] | 2.2µM* | ? | 10µM*[quencher] | 21%[9.22 µM]
S=C(Nc1ccccc1)Nc1ccc(OCc2ccc(Cl)cc2Cl)cc1 | · | ? | -1% | 14µM*[quencher] | -15%
COC(=O)c1cnc(SCc2ccc(Cl)cc2)n1C | -10% | -9% | 8% | -6% | 4%
COc1cc(/C=N/NC(=Nc2ccc(C)cc2)c2nc3ccccc3s2)ccc1O | -32% | ? | 16% | 11µM*[quencher] | 4%
C[C@@H]1CC[C@H]2[C@H](C)[C@H]3CC[C@H]4C5[C@@H](O)CC6=CC(=O)CC[C@]6(C)[C@H]5C[C@H]4C3C(=O)N2C1 (stereo not given in full) | 9% | -6% | -1% | -6% | ·
Cc1ccc(C)c(N2CCN(S(=O)(=O)c3ccc(F)c(C(=O)Nc4ccc(Cl)cc4Cl)c3)CC2)c1 | · | -3% | ? | -8% | ·
CCCCCCCCCCCCC/C=C\[C@@H](O)[C@H](CO)NC(C)=O | -1% | ? | -4% | -18% | ·
O=[N+]([O-])c1ccc(NNC(=S)Nc2ccc(F)cc2)cc1 | 25%[10 µM] | 13µM* | 2% | ? | ?
O=C(CSc1nc2ccccc2[nH]1)Nc1nc(-c2cccc(Br)c2)cs1 | -5%[10 µM] | -11% | 14µM* | ? | -7%
O=S(=O)(NCc1ccc(Cl)cc1)c1ccc2[nH]c3c(c2c1)CCCC3 | · | -10% | 2% | 13µM*[quencher] | ·
CCc1cc(C(C)=O)c(O)cc1OCCCCCC(C)(C)c1nn[nH]n1 | -82% | -16% | 11% | -2% | ·
C=CCn1c(SCC(=O)NCCOC)nc2scc(-c3ccco3)c2c1=O | -21% | 22µM* | 16µM* | -17% | ?
CC(C)c1ccc(NC(=O)c2csnn2)cc1 | -86% | -18% | 1% | -10% | -26%
Cc1ccc(-c2nn(-c3ccccc3)cc2/C=N/NC(=O)c2ccc(Br)o2)cc1 | -42% | -10% | -14% | -13% | 7.1µM*
COc1ccc(C(=O)NCCSc2c(C)[nH]c3ccccc23)cc1 | · | ? | 14% | ? | ·
N#CC1=C2SCN(C3CCCCC3)CN2C(=O)CC1c1ccc(Br)cc1 (stereo not given) | · | ? | ? | -28% | ·
COc1ccc2nc(NC(=O)Nc3ccccc3)sc2c1 | -230% | ? | -14% | ? | 6%
SMILES | HTT ATP protect | Tau ThT inhib | Tau FP inhib | Tau fluor cs | HttQ103 aggreg
CCOc1ccc(/C=C/c2nc(C#N)c(N3CCC(C)CC3)o2)cc1 | · | ? | 16% | ? | ·
Nc1ccc(O)c2c1C(=O)c1ccccc1C2=O | · | 1% | 5% | -2% | -3%
O=c1cc(CN2CCN(c3ccccc3F)CC2)c2cc3c(cc2o1)CCCC3 | 1.1µM* | -10% | 4% | -11% | 0.63µM*
COc1ccc(/C=N/NC(=O)c2[nH]nc3c2CCc2ccccc2-3)cc1OC | -66%[10 µM] | ? | ? | -23% | ?
O=c1c2ccccc2nc(/C=C/c2c[nH]c3ccccc23)n1CCO | 37%[10 µM] | ? | ? | 20µM*[quencher] | 11%[9.22 µM]
CC/C=C\C/C=C\C/C=C\C/C=C\C/C=C\C/C=C\CCC(=O)NCCCC(=O)O | · | -17% | 8% | -11% | ·
c1ccc(C[n+]2csc3ccccc32)cc1 | 20% | ? | -14% | -21% | -11%
COc1ccc(-c2nc(N)c3ncn([C@H]4O[C@@H](CO)[C@@H](O)[C@@H]4O)c3n2)cc1 | 4%[10 µM] | · | · | · | ·
COc1ccc2cc3c(N)nn(C(=O)c4ccccc4Cl)c3nc2c1 | 0%[10 µM] | ? | 5% | ? | 0.35µM*
COc1ccc(CCNC(=O)c2ccc3c(c2)N(Cc2ccccc2C)C(=O)c2ccccc2S3)cc1OC | · | 3% | -2% | -16% | ·
COC(=O)c1[nH]c2cc(C)ccc2c1NC(=O)CN1CCOCC1 | 6%[10 µM] | -8% | 4% | -8% | -3%[9.22 µM]
CCN1C(=O)/C(=C2\SC(=S)N(NC(=O)c3ccccc3O)C2=O)c2ccccc21 | 21%[10 µM] | 20µM* | ? | 20µM*[quencher] | 24%[9.22 µM]
CC(=O)N1CCc2c(sc3c2c(=O)n(CCc2ccccc2)c(=O)n3Cc2ccc(F)cc2)C1 | · | ? | -4% | -27% | ·
O=S(c1ccc2ccccc2c1)c1cnns1 (stereo not given) | -88% | ? | -6% | -8% | 18µM*
CN1C(=S)N(c2cccnc2)C(=O)/C1=C\c1ccc(N(C)C)cc1 | -4%[10 µM] | 4µM* | 2% | ? | 7%
Cc1cc(C)c(-c2n[nH]c3c2C(c2ccccc2F)N(Cc2ccco2)C3=O)c(O)c1 (stereo not given) | · | ? | 1% | ? | ·
Cc1cccc(-c2noc(-c3cc(C(C)C)[nH]n3)n2)c1 | · | ? | -1% | ? | ·
Nc1nn(-c2ccccc2)c(N)c1N=Nc1ccc2c(c1)OCO2 | · | 1.8µM* | 3% | ? | 7%
CCCC(=O)N1CCN(c2ccc(NC(=O)c3sc4ccccc4c3Cl)cc2)CC1 | -36% | 2.2µM* | ? | -20% | 8%
CN(CC(=O)N1CCCCC1)S(=O)(=O)c1cccc2cccnc12 | -6%[10 µM] | -2% | -14% | 1% | -8%
C/C=C\C1=C(CO)C(=O)[C@@H]2OC2C1=O (stereo not given in full) | 2%[10 µM] | 3.5µM* | ? | ? | ·
CCC1=NN2C(=N)/C(=C/c3cc(C)n(Cc4ccccc4)c3C)C(=O)N=C2S1 | 0%[10 µM] | ? | -2% | -28% | -13%[9.22 µM]
CC1=Nc2ccccc2/C1=C/c1sc(=N)n(-c2nccs2)c1O | -66% | 5µM* | ? | 11µM*[quencher] | ?
CO/N=C/c1ccc(N2CCN(C(=O)c3ccc(F)cc3)CC2)c([N+](=O)[O-])c1 | 8%[10 µM] | ? | 5% | -6% | 13µM*
O=C1c2cccc3cccc(c23)C(=O)N1c1cccnc1 | -75% | -7% | 13µM* | ? | ?
CCOC(=O)c1ccc(NC(=O)CSc2nccn2-c2ccc(OCC)cc2)cc1 | · | -7% | -9% | -18% | ·
Cn1cccc1/C=C1/SC(=S)N(CC(=O)O)C1=O | -26% | 16µM* | -3% | -12% | 8%
CCOC(=O)OCC1OC(C#Cc2ccccc2)C=CC1OC(=O)OCC (stereo not given) | ? | ? | -23%[11.6 µM] | -11%[11.6 µM] | ·

Compound activity: PubChem, National Center for Advancing Translational Sciences (NCATS)
